The record followed here is PMC4336329 (PLoS ONE, 2015).

The campaign covered roughly 310,000 compounds. About 14,000 (4.5%) showed an effect of 50% or more. The effect is printed as a negative number. What follows is part of a selection rich in strong results, with near analogues and random picks from the rest.
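Further: peak tail current of the secondary pulse compared with the same well before compound.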

Chain of human ether-à-go-go-related gene (hERG) potassium channel (Q12809 whole entry, looked up): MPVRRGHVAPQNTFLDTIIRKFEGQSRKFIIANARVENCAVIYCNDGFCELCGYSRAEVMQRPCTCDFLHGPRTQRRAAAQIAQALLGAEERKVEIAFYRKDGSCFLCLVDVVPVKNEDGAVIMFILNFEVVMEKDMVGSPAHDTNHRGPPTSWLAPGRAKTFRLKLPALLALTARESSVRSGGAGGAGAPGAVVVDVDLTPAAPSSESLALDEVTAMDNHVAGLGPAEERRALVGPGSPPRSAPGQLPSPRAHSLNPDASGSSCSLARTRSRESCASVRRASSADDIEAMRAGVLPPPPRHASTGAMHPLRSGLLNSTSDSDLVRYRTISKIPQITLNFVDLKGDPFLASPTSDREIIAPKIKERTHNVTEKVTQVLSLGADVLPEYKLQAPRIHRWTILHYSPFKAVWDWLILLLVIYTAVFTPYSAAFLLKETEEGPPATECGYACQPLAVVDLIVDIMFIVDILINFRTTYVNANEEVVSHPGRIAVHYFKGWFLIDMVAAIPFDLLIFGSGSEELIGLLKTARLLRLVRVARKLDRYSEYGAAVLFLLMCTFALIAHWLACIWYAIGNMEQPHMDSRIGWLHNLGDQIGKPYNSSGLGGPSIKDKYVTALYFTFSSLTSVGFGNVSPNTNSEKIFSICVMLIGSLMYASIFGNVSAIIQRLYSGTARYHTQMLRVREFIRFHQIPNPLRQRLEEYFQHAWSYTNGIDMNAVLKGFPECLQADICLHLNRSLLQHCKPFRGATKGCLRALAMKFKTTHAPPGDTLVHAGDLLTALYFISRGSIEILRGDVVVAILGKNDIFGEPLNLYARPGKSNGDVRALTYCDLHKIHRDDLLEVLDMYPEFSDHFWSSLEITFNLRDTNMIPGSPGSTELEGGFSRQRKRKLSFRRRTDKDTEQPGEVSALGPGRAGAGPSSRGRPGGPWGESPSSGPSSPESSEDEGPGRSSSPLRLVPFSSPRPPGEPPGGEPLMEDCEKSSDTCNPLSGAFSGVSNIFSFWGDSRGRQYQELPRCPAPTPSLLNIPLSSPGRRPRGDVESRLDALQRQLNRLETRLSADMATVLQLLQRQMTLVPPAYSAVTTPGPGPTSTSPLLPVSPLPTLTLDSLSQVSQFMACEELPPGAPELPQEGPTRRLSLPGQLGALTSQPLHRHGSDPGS

The test has as its target human ether-à-go-go-related gene (hERG) potassium channel (human, UniProt Q12809). Put plainly: primary screen, population patch clamp on CHO cells stably expressing hERG; higher = less effect of the substance.
On to `Cc1nc2ncnn2c(C)c1CCC(=O)N1CCN(c2ccccn2)CC1`, for which the “hERG current change (%, negative = inhibition) at 10uM” value is on record as -33.3%. For `O=C(CSc1nnc(Cn2c(=O)sc3ccccc32)n1-c1ccccc1)N1CCCCCC1`, the “hERG current change (%, negative = inhibition) at 10uM” value is recorded as -12.5%. The value for `Clc1ccc(Cn2ncc3c(NCc4cccnc4)ncnc32)cc1` was -51.2%; that for `Cc1c(C=O)c2ccccc2n1Cc1ccccc1` was -2.16%; that for `COc1ccc(CCNC(=O)c2cc3c(=O)n4cccc(C)c4nc3s2)cc1OC` was 21.3%. `CN(C)Cc1c(C(=O)N/N=C/C=C/c2ccccc2)nnn1-c1nonc1N`: the “hERG current change (%, negative = inhibition) at 10uM” value is recorded as -24.9%. The value for `Cc1ccc(NC(=O)c2cnn(-c3ccccc3)c2NC(=O)c2ccco2)cc1` was 2.02%.

For `CC1(C)NC(=O)N(CC(=O)N2CCN(c3cccc(Cl)c3)CC2)C1=O`, the “hERG current change (%, negative = inhibition) at 10uM” value is recorded as -6.67%. The value for `CC(C)[C@H](NC(=O)OCc1ccccc1)C(=O)OCC(=O)N1CCN(c2ccc(F)cc2)CC1` was -75.3%. The value for `OCCC1CN(Cc2cnc(-c3ccccc3)s2)CCN1C1CCCCC1` (stereo not drawn) was -51.4%; that for `Cc1cc(C)c2cc(CN(CCO)C(=O)Nc3ccc(Cl)cc3)c(=O)[nH]c2c1` was -1.76%. The value for `COc1ccc(NC(=O)CN(Cc2ccccc2)Cc2ccccc2)cc1S(N)(=O)=O` was -36.7%; that for `O=C(Nc1ccccc1N1CCN(c2ccccc2)CC1)c1ccccc1F` was 8.96%; that for `Cc1cc(C)cc(C(=O)N2CCC(CCC(=O)NC3CC3)CC2)c1` was -2.09%. For the molecule `CCC1=NN2C(=N)/C(=C\c3cccn3-c3c(C)cccc3C)C(=O)N=C2S1`, the “hERG current change (%, negative = inhibition) at 10uM” value is reported as -79.4%.

`COc1cc(C(=O)NCC(=O)OCC(=O)N2CCc3ccccc32)cc(OC)c1OC`: the “hERG current change (%, negative = inhibition) at 10uM” value is on record as 3.43%. For `CN(C)C(CNC(=O)c1cccs1)c1ccco1` (stereo not drawn), the “hERG current change (%, negative = inhibition) at 10uM” value is recorded as 0.144%. The value for `CCCCCCCCN=Cc1c(O)[nH]c(=O)[nH]c1=O` was 4.9%.

For the molecule `Cc1occc1-c1nnc(SCC(=O)Nc2ccccc2)n1Cc1ccccc1`, the “hERG current change (%, negative = inhibition) at 10uM” value is -76.3%. The value for `O=C(O)c1cc(NS(=O)(=O)c2ccc(NCc3ccccc3)c([N+](=O)[O-])c2)cc(C(=O)O)c1` was 20.9%. Take `Cc1ccc(COCCN2CCN(S(=O)(=O)c3ccccc3)CCC2=O)cc1`: the “hERG current change (%, negative = inhibition) at 10uM” value is on record as -0.87%. The value for `COc1ccc(NC(=O)c2ccc(Cn3cc(Cl)cn3)cc2)cc1` was 1.21%; that for `COc1ccccc1CN1CC(C(=O)N2CCN(c3ccc(F)cc3)CC2)CC1=O` (stereo not drawn) was -43%.

For the molecule `CC(NC(=O)c1cc2c(=O)n3ccccc3nc2n(CC2CCCO2)c1=N)c1ccccc1` (stereo not drawn), the “hERG current change (%, negative = inhibition) at 10uM” value is -75.2%. The value for `COc1nc(-c2ccccc2)c2c(c1C#N)CC(C)(C)OC2` was -11.2%. Take `N#CCCN1CCN(S(=O)(=O)c2ccc(S(=O)(=O)NC3CCCC3)cc2)CC1`: the “hERG current change (%, negative = inhibition) at 10uM” value worked out at -9.4%. The value for `COc1ccc(C2C(C(=O)c3ccc(C)o3)=C(O)C(=O)N2Cc2ccco2)cc1OC` (stereo not drawn) was 21%; that for `CC(=O)N(CN1C(=O)C2CC=CCC2C1=O)c1cccc(Cl)c1` (stereo not drawn) was -5.31%. As for `O=C(c1ccccc1Cl)N(Cc1ccc(Cl)c(Cl)c1)N1C(=O)CCCC1=O`, the “hERG current change (%, negative = inhibition) at 10uM” value is on record as -6.37%. The value for `CCN(CC)CC(=O)n1c2c(c3ccccc31)CCCC2` was -34.2%. Regarding `Cc1ccc(S(=O)(=O)N(C)C)cc1NC(=O)COC(=O)C1CCCC1`, the “hERG current change (%, negative = inhibition) at 10uM” value is on record as 3.16%. The value for `CCOC(=O)Cn1c(Br)nc2c1c(=O)[nH]c(=O)n2C` was -58%. The value for `NS(=O)(=O)c1ccc(NCc2cc(Cl)ccc2OCc2ccc(F)cc2)cc1` was 3.36%; that for `O=C(O)C1CCCCC1C(=O)Nc1nc(-c2ccc(Cl)s2)cs1` (stereo not drawn) was 13.7%; that for `Cc1nc(N2CCN(c3ccccn3)CC2)c2c(C)c(C(=O)Nc3ccc(Cl)cc3)sc2n1` was -7.01%.

Turning to `COc1ccc2c(c1)c(=O)cc(-c1ccccc1)n2C`, the “hERG current change (%, negative = inhibition) at 10uM” value was 0.0751%. The value for `Cc1cc(C)n(CCN(C)C(=O)CCc2nnc(CCC3CCCCC3)o2)n1` was -4.29%; that for `COc1ccccc1C(=O)NC(=O)COC(=O)C1CC1C` (stereo not drawn) was -3.4%; that for `CCNC(=O)COc1ccc(S(=O)(=O)Nc2ccccc2)cc1` was -1.85%. The value for `CCS(=O)(=O)NCC(c1cccnc1)N1CCN(c2ccc(OC)cc2)CC1` (stereo not drawn) was -11.3%; that for `COc1ccc(-n2c(Cc3ccccc3)nnc2SCC(=O)N2CCCc3ccccc32)cc1` was -53.9%; that for `COc1ccc(CNC(=O)[C@]2(C)CCC[C@@]3(C)C4CC[C@@]5(C)C[C@]4(CCC32)CC5=O)cc1` (stereo partly drawn) was 10.2%. As for `Cc1cnc([N+](=O)[O-])n1CCOC(=O)c1cccc(F)c1`, the “hERG current change (%, negative = inhibition) at 10uM” value is listed as -3.45%.

With `Cc1ccc(SCc2[nH]nc3c2C(c2cccnc2)C(C#N)=C(N)O3)cc1` (stereo not drawn), the “hERG current change (%, negative = inhibition) at 10uM” value is on record as -2.64%. The value for `O=C(Oc1cccc(-c2cnc3ccccc3n2)c1)c1ccco1` was -5.02%.
